“And” between values parts separate entries of the source, which are not always exact repeats. Equal entries are not always repeated. Among all 5,700 compounds or so, about 85 (1%) were called active. No stated cut-off is given here; in the data, active means p53-positive nuclei above about 36% (passing the limit was not always enough); inactive means the rest. For the sample, actives were picked, then their nearest neighbours and some compounds at random.

Test [1] in a line: nuclear p53 accumulation, HPV+ cells – imaging, p53-positive nuclei imaging, 24 h, 48 h (AID 1508601). The following applies: 24/48 h.
The target in test [2] is Cellular tumor antigen p53 (Homo sapiens) (UniProt P04637). Described as above. The following applies: 24/48 h, stronger effect = higher value.
Where [3] appears, read: measured here: cell number at 24 h, concentration not given here.
Setting [4] is: measured here: cell number at 48 h, concentration not given here.
Setting [5] is: measured here: p53 positive nuclei at 24 h, concentration not given here.
Where [6] appears, read: measured here: cell number at 24 h, Library stock concentration: 3.33 mM.
Where [7] appears, read: measured here: cell number at 48 h, Library stock concentration: 3.33 mM.
Setting [8] is: Library stock concentration: 3.33 mM.
The mark [9] stands for this setting: measured here: p53 positive nuclei at 24 h, Library stock concentration: 3.33 mM.
The mark [10] stands for this setting: measured here: cell number at 24 h, Library stock concentration: 80 uM.
Where [11] appears, read: measured here: cell number at 24 h, Library stock concentration: 400 uM.
Setting [12] is: measured here: cell number at 24 h, Library stock concentration: 2 mM.
Where [13] appears, read: measured here: cell number at 24 h, Library stock concentration: 10 mM.
The mark [14] stands for this setting: measured here: cell number at 48 h, Library stock concentration: 80 uM.
Setting [15] is: measured here: cell number at 48 h, Library stock concentration: 400 uM.
The mark [16] stands for this setting: measured here: cell number at 48 h, Library stock concentration: 2 mM.
Setting [17] is: measured here: cell number at 48 h, Library stock concentration: 10 mM.
Setting [18] is: Library stock concentration: 80 uM.
Setting [19] is: Library stock concentration: 400 uM.
The mark [20] stands for this setting: Library stock concentration: 2 mM.
Setting [21] is: Library stock concentration: 10 mM.
[22] abbreviates: measured here: p53 positive nuclei at 24 h, Library stock concentration: 80 uM.
The mark [23] stands for this setting: measured here: p53 positive nuclei at 24 h, Library stock concentration: 400 uM.
Setting [24] is: measured here: p53 positive nuclei at 24 h, Library stock concentration: 2 mM.
Setting [25] is: measured here: p53 positive nuclei at 24 h, Library stock concentration: 10 mM.

Chain of Cellular tumor antigen p53 (Homo sapiens) (P04637 whole entry, looked up): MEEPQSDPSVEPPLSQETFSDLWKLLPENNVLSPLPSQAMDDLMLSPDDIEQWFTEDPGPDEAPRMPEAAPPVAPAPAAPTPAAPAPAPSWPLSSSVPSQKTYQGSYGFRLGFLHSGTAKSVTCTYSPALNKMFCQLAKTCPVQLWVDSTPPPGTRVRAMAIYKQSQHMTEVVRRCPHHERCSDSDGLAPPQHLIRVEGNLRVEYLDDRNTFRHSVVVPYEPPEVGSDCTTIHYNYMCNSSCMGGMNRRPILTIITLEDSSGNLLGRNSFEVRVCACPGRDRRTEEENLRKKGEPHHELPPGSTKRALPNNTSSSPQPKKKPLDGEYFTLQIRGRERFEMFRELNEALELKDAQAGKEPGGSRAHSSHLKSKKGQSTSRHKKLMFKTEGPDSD

As to `O=C1CN(c2ncnc3sccc23)CCN1Cc1ccc(F)cc1`, the results for the nuclei count, normalised in test [1] (setting [3]) and in test [1] (setting [4]) were 108% and 111%, respectively. Moreover, the p53-positive nuclei, normalised is -0.087% (inactive) in test [2] (concentration not given here) and -0.23% in test [2] (setting [5]).
As to `CC=CCC(C)C(O)C1C(=O)NC(CC)C(=O)N(C)CC(=O)N(C)C(CC(C)C)C(=O)NC(C(C)C)C(=O)N(C)C(CC(C)C)C(=O)NC(C)C(=O)NC(C)C(=O)N(C)C(CC(C)C)C(=O)N(C)C(CC(C)C)C(=O)N(C)C(C(C)C)C(=O)N1C` (configuration not stated), the nuclei count, normalised is 114% and 120% in test [1] (setting [6]); 120% and 121% in test [1] (setting [7]). The p53-positive nuclei, normalised was -0.306% (inactive) and -0.666% (inactive) in test [2] (setting [8]); -0.452% and -0.338% in test [2] (setting [9]).
With `Cc1ncc(-c2ccnc(Nc3ccc(S(C)(=O)=O)cc3)n2)n1C(C)C`, the nuclei count, normalised is 104% and 73.6% in test [1] (setting [10]); 100% and 83.3% in test [1] (setting [11]); 54.9% and 60.1% in test [1] (setting [12]); 46.1% in test [1] (setting [6]); 36.9% and 37.6% in test [1] (setting [13]); 105% and 49.6% in test [1] (setting [14]). Also, the nuclei count, normalised is 89.2% and 61.2% in test [1] (setting [15]); 24.1% and 33.6% in test [1] (setting [16]); 23% in test [1] (setting [7]); 21.8% and 24.6% in test [1] (setting [17]). For the same compound, the p53-positive nuclei, normalised in test [2] (setting [18]) is 0.106% (inactive) and 10.7% (inactive); in test [2] (setting [19]), 0.447% (inactive) and 4.11% (inactive); in test [2] (setting [20]) it was 57.6% (inactive) and 42.9% (inactive); in test [2] (setting [8]) it was 60.3% (active); in test [2] (setting [21]), 50.8% (inactive) and 49.9% (inactive); in test [2] (setting [22]), 0.00746% and 0.944%. Further, the p53-positive nuclei, normalised in test [2] (setting [23]) is 0.0769% and 0.14%; in test [2] (setting [24]), 34.6% and 11.8%; in test [2] (setting [9]) it was 32.5%; in test [2] (setting [25]) it was 15.1% and 13.6%.
For `Cc1nn(C)c(C)c1-c1ccnc(NCC(C)Oc2cccnc2)n1` (configuration not stated), the nuclei count, normalised in test [1] (setting [3]) was 103%; in test [1] (setting [4]), 101%. The p53-positive nuclei, normalised in test [2] (concentration not given here) was -0.151% (inactive); in test [2] (setting [5]), -0.079%.
In the case of `COc1cc(-c2cccc(C)c2C)nc(N)n1`, the nuclei count, normalised in test [1] (setting [3]) was determined as 87.1%; in test [1] (setting [4]), 74.8%. For the same compound, the p53-positive nuclei, normalised was 0.587% (inactive) in test [2] (concentration not given here) and 0.226% in test [2] (setting [5]).
On the same counts, the results for `CN(CC1COc2ccccc2O1)C(=O)Nc1nncs1` (configuration not stated) are 103%, 104%, -0.215% (inactive) and -0.0697%.
In the case of `O=C1NCCSc2c1sc1ccc(O)cc21`, the nuclei count, normalised in test [1] (measured here: cell number at 24 h, Library stock concentration: 46 uM) came to 111%; in test [1] (measured here: cell number at 24 h, Library stock concentration: 278 uM), 108%; in test [1] (measured here: cell number at 24 h, Library stock concentration: 1.67 mM), 101%; in test [1] (setting [13]), 56.1%; in test [1] (measured here: cell number at 48 h, Library stock concentration: 46 uM), 110%; in test [1] (measured here: cell number at 48 h, Library stock concentration: 278 uM), 113%. In addition, the nuclei count, normalised in test [1] (measured here: cell number at 48 h, Library stock concentration: 1.67 mM) is 113%; in test [1] (setting [17]), 36.9%. Moreover, the p53-positive nuclei, normalised was -0.0208% (inactive) in test [2] (Library stock concentration: 46 uM); -0.288% (inactive) in test [2] (Library stock concentration: 278 uM); 0.37% (inactive) in test [2] (Library stock concentration: 1.67 mM); 60.9% (active) in test [2] (setting [21]); 0.0309% in test [2] (measured here: p53 positive nuclei at 24 h, Library stock concentration: 46 uM); -0.0893% in test [2] (measured here: p53 positive nuclei at 24 h, Library stock concentration: 278 uM). Moreover, the p53-positive nuclei, normalised worked out at 0.2% in test [2] (measured here: p53 positive nuclei at 24 h, Library stock concentration: 1.67 mM) and 4.05% in test [2] (setting [25]).
Regarding `O=C1NCCCc2c1oc1ccc(O)cc21`, the nuclei count, normalised in test [1] (setting [10]) worked out at 99.3%; in test [1] (setting [11]), 92.2%; in test [1] (setting [12]), 96.6%; in test [1] (setting [13]), 89.4%; in test [1] (setting [14]), 104%; in test [1] (setting [15]), 99.1%. Also, the values for the nuclei count, normalised in test [1] (setting [16]) and in test [1] (setting [17]) were 99.6% and 98.7%, respectively. For the same compound, the p53-positive nuclei, normalised in test [2] (setting [18]) was -0.0796% (inactive); in test [2] (setting [19]), -0.0299% (inactive); in test [2] (setting [20]) it was 0.259% (inactive); in test [2] (setting [21]), 0.273% (inactive); in test [2] (setting [22]), -0.0621%; in test [2] (setting [23]), -0.105%. Moreover, the results for the p53-positive nuclei, normalised in test [2] (setting [24]) and in test [2] (setting [25]) were 0.32% and 0.126%, respectively.
On to `CCCCCCCCCCCCCCCCOC[C@H](CO)OC(C)=O`, for which the results for the nuclei count, normalised in test [1] (setting [3]) and in test [1] (setting [4]) were 97.1% and 102%, respectively. Besides, the figures for the p53-positive nuclei, normalised in test [2] (concentration not given here) and in test [2] (setting [5]) were -0.0599% (inactive) and 0.0467%, respectively.
With `COc1ccc2nc3ccc(OC)cc3c(SCCCN)c2c1`, the nuclei count, normalised in test [1] (setting [10]) came to 111%; in test [1] (setting [11]) it was 114%; in test [1] (setting [12]), 103%; in test [1] (setting [13]), 81.6%; in test [1] (setting [14]), 119%; in test [1] (setting [15]), 115%. The nuclei count, normalised in test [1] (setting [16]) stood at 109%; in test [1] (setting [17]) it was 90.5%. Further, the p53-positive nuclei, normalised was -0.0602% (inactive) in test [2] (setting [18]); -0.0191% (inactive) in test [2] (setting [19]); -0.0521% (inactive) in test [2] (setting [20]); 0.61% (inactive) in test [2] (setting [21]); -0.00591% in test [2] (setting [22]); -0.136% in test [2] (setting [23]). Besides, the p53-positive nuclei, normalised came to 0.00172% in test [2] (setting [24]) and 0.819% in test [2] (setting [25]).
As to `CC(C)[C@H](C(=O)Nc1ccc(C(=O)NO)cc1)c1ccccc1`, the nuclei count, normalised in test [1] (setting [3]) is 80%; in test [1] (setting [4]), 65.6%. Further, the p53-positive nuclei, normalised in test [2] (concentration not given here) was 9.18% (inactive); in test [2] (setting [5]) it was 17.4%.
For the compound `CC(C)C(C(=O)Nc1ccc(C(=O)NO)cc1)c1ccccc1` (configuration not stated), the nuclei count, normalised in test [1] (setting [6]) stood at 45.5%; in test [1] (setting [7]) it was 32%. The p53-positive nuclei, normalised was 48.1% (active) in test [2] (setting [8]) and 50.4% in test [2] (setting [9]).
On the same counts, the results for `CC(=O)Nc1ccc(C(=O)Nc2ccccc2N)cc1` are 92.6%, 89.8%, 0.127% (inactive) and -0.311%.
Turning to `COc1ccc(F)cc1-c1cnn(CC(=O)Nc2cc(C)nn2C)c1`, the nuclei count, normalised in test [1] (setting [3]) stood at 95.8%; in test [1] (setting [4]), 92.9%. For the same compound, the p53-positive nuclei, normalised was 0.158% (inactive) in test [2] (concentration not given here) and -0.0647% in test [2] (setting [5]).
In the case of `CCCCC/C=C/C/C=C/CCCCCCCC(=O)O`, the nuclei count, normalised in test [1] (setting [3]) and in test [1] (setting [4]) was 108% each time. Also, the p53-positive nuclei, normalised in test [2] (concentration not given here) was -0.00219% (inactive); in test [2] (setting [5]), -0.0851%.

These data come from PubChem BioAssay AID1508601 (ICCB-Longwood Screening Facility, Harvard Medical School, 2020).
